# Measurements taken from PubChem BioAssay.
# Active and inactive are the calls of the source.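 The calls were made as follows, unless noted: active = fluorescence slope after compound addition differing from the mean of all screened samples at 99.7% confidence, in either direction; inactive = the rest.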
# What was measured:
# [1] = inhibitors of TNFa-induced NFkB p65 translocation, primary screen, imaging, HUVEC, MLSMR starter and 10KST1 sets (AID 438;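 active = inhibition above 20% together with a positive visual image hit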;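 also: compound added about 3h40 before a 20 min TNFalpha stimulation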;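 as to inhibition: signal is the nuclear over cytoplasmic p65 intensity ratio per well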); conditions: HUVEC TNFa-induced p65 nuclear translocation; cell count: measured here: nuclei count (cytotoxicity indicator), at 2.08 µM; inhibition: at 2 µM, stronger effect = higher value, 0% TNFa-plus-vehicle, 100% no-TNFa wells
# [2] = inhibitors of mutant huntingtin aggregation, primary screen, imaging, exon1htt(103Q)mCFP cells, high-content imaging (AID 483;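 active = visual image review flags a hit and inhibition of aggregation exceeds 20%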;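 also: compound exposure lasted 3 days before fixation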;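 as to nuclei count: percent of the per-plate median nuclei count of sample wells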); conditions: exon1htt(103Q)mCFP cell line, aggregate imaging, at 2 µM; inhibition of aggregation: stronger effect = higher value; nuclei count: measured here: cell count, toxicity
# [3] = inhibitors of E-selectin induction by TNFa, primary screen, imaging, HUVEC, immunofluorescence, MLSMR starter and 10KST1 sets (AID 487;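 active = visually confirmed hit in the image check and inhibition above 20%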;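 as to inhibition: signal is fraction of cell area covered by stained E-selectin grains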;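 as to nuclei count: 100% = median nuclei count of all wells on the same plate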); conditions: HUVEC TNFalpha-induced E-selectin immunofluorescence imaging, at 2 µM; inhibition: stronger effect = higher value; nuclei count: measured here: cell number, toxicity
# [4] = biological target: Voltage-gated potassium channel subunit beta-2 (Rattus norvegicus) (UniProt P62483); experiment: KvBeta enzyme negative modulators, primary screen, biochemical, NADPH fluorescence (AID 622;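 active = fluorescence slope higher than the sample average by over 3 SD, cut at about -0.22 in these data, passing the limit was not always enough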;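 also: slope of raw intensity against log time taken from 70 to 1610 s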); conditions: recombinant KvBeta, 4-cyanobenzaldehyde reduction, at 10 µM, stronger effect = higher value
# Sequence of Voltage-gated potassium channel subunit beta-2 (Rattus norvegicus) (P62483 whole entry, looked up): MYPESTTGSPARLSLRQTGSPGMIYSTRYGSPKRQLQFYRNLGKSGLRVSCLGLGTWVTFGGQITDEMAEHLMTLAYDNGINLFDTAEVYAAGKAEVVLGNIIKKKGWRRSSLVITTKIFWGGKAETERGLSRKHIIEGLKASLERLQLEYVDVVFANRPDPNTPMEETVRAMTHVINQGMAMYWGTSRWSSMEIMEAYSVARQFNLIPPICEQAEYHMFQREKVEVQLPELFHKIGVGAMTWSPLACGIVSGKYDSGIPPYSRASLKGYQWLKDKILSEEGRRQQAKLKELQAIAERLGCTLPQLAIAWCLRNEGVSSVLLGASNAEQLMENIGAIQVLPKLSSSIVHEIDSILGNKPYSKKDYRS
# [5] = biological target: Voltage-gated potassium channel subunit beta-2 (Rattus norvegicus) (UniProt P62483); experiment: KvBeta positive modulators, primary screen, biochemical, NADPH fluorescence (AID 623;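 active = NADPH fluorescence slope more negative than the mean of all samples by about 3 SD, 99.7% confidence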;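 also: fluorescence intensity change per second fitted from 20 to 320 s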); conditions: Recombinant KvBeta, NADPH fluorescence decrease slope, 10 min; at 10 µM; stronger effect = lower value
# [6] = biological target: Alpha-2C adrenergic receptor (Homo sapiens) (UniProt P18825); experiment: modulators of alpha2C/GIRK thallium flux, primary screen, cell-based, HEK293 alpha2C/GIRK1/2 (AID 624); conditions: thallium flux BTC fluorescence, at 10 µM, actives lie on both sides;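 also: slope of fluorescence ratio to pre-addition baseline per second over 15 to 24 s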
# Sequence of Alpha-2C adrenergic receptor (Homo sapiens) (P18825 whole entry, looked up): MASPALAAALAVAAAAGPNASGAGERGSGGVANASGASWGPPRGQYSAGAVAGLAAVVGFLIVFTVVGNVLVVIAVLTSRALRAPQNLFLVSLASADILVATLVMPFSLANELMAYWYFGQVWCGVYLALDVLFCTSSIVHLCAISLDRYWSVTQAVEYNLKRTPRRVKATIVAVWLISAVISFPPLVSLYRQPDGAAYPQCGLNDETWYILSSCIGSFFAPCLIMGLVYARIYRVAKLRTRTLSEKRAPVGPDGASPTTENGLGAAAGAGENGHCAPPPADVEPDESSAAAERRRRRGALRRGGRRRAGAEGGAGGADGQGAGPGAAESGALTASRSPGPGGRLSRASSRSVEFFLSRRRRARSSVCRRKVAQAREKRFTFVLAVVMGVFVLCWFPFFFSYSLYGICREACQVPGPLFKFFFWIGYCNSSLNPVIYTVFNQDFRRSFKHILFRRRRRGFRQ
# [7] = inhibitors of Sendai virus-induced IRF3 signaling, primary screen, TLR/RLR signaling modifier project, cell-based, Sendai virus stimulus, luciferase, 10K MLSCN set (AID 602276;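 active = inhibition at or above 50% at 10 µM; inactive = inhibition below 50%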;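 also: firefly luciferase from ISG56 promoter only with Renilla not read in this screen; 0% = Sendai virus plus DMSO and 100% = medium plus DMSO without virus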); conditions: HEK293 RL24 IRF3 luciferase reporter, at 10 µM, stronger effect = higher value
# [8] = inhibitors of poly I:C-induced TLR3 signaling, primary screen, cell-based, poly I:C stimulus, luciferase, 10K MLSCN set (AID 602277;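 active = inhibition of the reporter signal at or above 50%; inactive = inhibition below 50%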); conditions: HEK293-TLR3 RL24 IRF3 luciferase reporter, at 10 µM, stronger effect = higher value
SMILES,cell count [1],inhibition [1],inhibition of aggregation [2],nuclei count [2] [%],inhibition [3],nuclei count [3] [%],fluorescence slope [4],NADPH fluorescence slope [5],slope [6],inhibition [7],inhibition [8]
COCCCNC(=O)c1c(N)n(-c2cccc(S(N)(=O)=O)c2)c2nc3ccccc3nc12,245,7% (inactive),-15.6% (inactive),98.9,1.4% (inactive),73.3,-0.0132 (inactive),1.8e-09 (inactive),0.00575 (inactive),10.6% (inactive),-0.988% (inactive)
CCOC(=O)c1ccccc1NC(=O)CSc1nccn1C,436,9.7% (inactive),-23.9% (inactive),108,-32.6% (inactive),108,-0.465 (inactive),-0.000118 (inactive),0.00604 (inactive),8.57% (inactive),19.3% (inactive)
O=C(Nc1cccc(O)c1)c1ccccc1,474,18.5% (inactive),6% (inactive),98.6,-32.9% (inactive),102,-0.521 (inactive),5e-06 (inactive),0.00606 (inactive),-19.1% (inactive),-29.4% (inactive)
CNC(=O)CSc1nnc(-c2ccc(S(=O)(=O)N3CCCC3)cc2)n1-c1cccc(C)c1C,643,-2.4% (inactive),-15.2% (inactive),108,-87.7% (inactive),106,-0.458 (inactive),-4.2e-05 (inactive),0.00667 (inactive),12.2% (inactive),33.2% (inactive)
Cn1c(SCC(=O)Nc2ccc3c(c2)OCO3)nnc1-c1cnccn1,656,6.5% (inactive),3.7% (inactive),94.2,46.9% (inactive),91.7,-0.366 (inactive),-5.5e-05 (inactive),0.00395 (inactive),12.5% (inactive),24.2% (inactive)
Cc1nc(N2CCC(C)CC2)c2c(C)c(C(=O)O)sc2n1,657,-4.1% (inactive),31% (inactive),66.2,-72.5% (inactive),103,-0.303 (inactive),1.1e-05 (inactive),0.00417 (inactive),14% (inactive),23.3% (inactive)
CCC(C)Nc1nc2c(c(=O)n(C)c(=O)n2C)n1Cc1ccc(F)cc1 (stereo not drawn),436,14.8% (inactive),9.6% (inactive),100,-18.5% (inactive),106,-0.617 (inactive),-3.2e-05 (inactive),0.00579 (inactive),15.9% (inactive),23.7% (inactive)
N#CC1=C(SCC(=O)c2cc3ccccc3oc2=O)NC(=O)C(C#N)C12CCCC2 (stereo not drawn),639,-36.2% (inactive),14.2% (inactive),104,-47.7% (inactive),123,-0.493 (inactive),-5.2e-05 (inactive),0.00421 (inactive),23% (inactive),31.4% (inactive)
